# The source made the active and inactive calls.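 How the source made its calls, unless noted: active means inhibition above 20% together with a positive visual image hit; inconclusive means visual image hit but inhibition not above 20%; inactive means no visual image hit.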
# Columns and labels:
# [1] = inhibitors of TNFa-induced NFkB p65 translocation, primary screen, imaging, HUVEC, MLSMR starter and 10KST1 sets (AID 438); details: HUVEC TNFa-induced p65 nuclear translocation; cell count: measured here: nuclei count (cytotoxicity indicator), at 2.08 µM; inhibition: at 2 µM, stronger effect = higher value, 0% TNFa-plus-vehicle, 100% no-TNFa wells;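 further: compound added about 3h40 before a 20 min TNFalpha stimulation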;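 on inhibition: signal is the nuclear over cytoplasmic p65 intensity ratio per well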
# [2] = inhibitors of mutant huntingtin aggregation, primary screen, imaging, exon1htt(103Q)mCFP cells, high-content imaging (AID 483;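 active means visual image review flags a hit and inhibition of aggregation exceeds 20%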;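 further: compound exposure lasted 3 days before fixation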;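 on nuclei count: percent of the per-plate median nuclei count of sample wells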); details: exon1htt(103Q)mCFP cell line, aggregate imaging, at 2 µM; inhibition of aggregation: stronger effect = higher value; nuclei count: measured here: cell count, toxicity
# [3] = inhibitors of E-selectin induction by TNFa, primary screen, imaging, HUVEC, immunofluorescence, MLSMR starter and 10KST1 sets (AID 487;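 active means visually confirmed hit in the image check and inhibition above 20%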;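 on inhibition: signal is fraction of cell area covered by stained E-selectin grains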;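 on nuclei count: 100% = median nuclei count of all wells on the same plate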); details: HUVEC TNFalpha-induced E-selectin immunofluorescence imaging, at 2 µM; inhibition: stronger effect = higher value; nuclei count: measured here: cell number, toxicity
# [4] = target: Voltage-gated potassium channel subunit beta-2 (Rattus norvegicus) (UniProt P62483); assay: KvBeta enzyme negative modulators, primary screen, biochemical, NADPH fluorescence (AID 622;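 active means fluorescence slope higher than the sample average by over 3 SD, cut at about -0.22 in these data, passing the limit was not always enough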;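 further: slope of raw intensity against log time taken from 70 to 1610 s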); details: recombinant KvBeta, 4-cyanobenzaldehyde reduction, at 10 µM, stronger effect = higher value
# Voltage-gated potassium channel subunit beta-2 (Rattus norvegicus), sequence (P62483 whole entry, looked up): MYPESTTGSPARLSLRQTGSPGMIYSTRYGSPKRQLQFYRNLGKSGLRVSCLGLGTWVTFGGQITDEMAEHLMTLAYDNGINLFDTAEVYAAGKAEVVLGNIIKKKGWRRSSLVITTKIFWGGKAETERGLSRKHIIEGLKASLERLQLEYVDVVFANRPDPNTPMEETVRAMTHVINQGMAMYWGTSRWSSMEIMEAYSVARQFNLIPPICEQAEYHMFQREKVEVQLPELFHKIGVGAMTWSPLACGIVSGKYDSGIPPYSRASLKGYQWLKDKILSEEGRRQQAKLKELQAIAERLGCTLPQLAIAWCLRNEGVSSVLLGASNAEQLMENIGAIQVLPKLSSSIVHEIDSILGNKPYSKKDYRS
# [5] = target: Voltage-gated potassium channel subunit beta-2 (Rattus norvegicus) (UniProt P62483); assay: KvBeta positive modulators, primary screen, biochemical, NADPH fluorescence (AID 623;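 active means NADPH fluorescence slope more negative than the mean of all samples by about 3 SD, 99.7% confidence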;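 further: fluorescence intensity change per second fitted from 20 to 320 s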); details: Recombinant KvBeta, NADPH fluorescence decrease slope, 10 min; at 10 µM; stronger effect = lower value
# [6] = target: Alpha-2C adrenergic receptor (Homo sapiens) (UniProt P18825); assay: modulators of alpha2C/GIRK thallium flux, primary screen, cell-based, HEK293 alpha2C/GIRK1/2 (AID 624;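 active means fluorescence slope after compound addition differing from the mean of all screened samples at 99.7% confidence, in either direction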;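 further: slope of fluorescence ratio to pre-addition baseline per second over 15 to 24 s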); details: thallium flux BTC fluorescence, at 10 µM, actives lie on both sides
# Alpha-2C adrenergic receptor (Homo sapiens), sequence (P18825 whole entry, looked up): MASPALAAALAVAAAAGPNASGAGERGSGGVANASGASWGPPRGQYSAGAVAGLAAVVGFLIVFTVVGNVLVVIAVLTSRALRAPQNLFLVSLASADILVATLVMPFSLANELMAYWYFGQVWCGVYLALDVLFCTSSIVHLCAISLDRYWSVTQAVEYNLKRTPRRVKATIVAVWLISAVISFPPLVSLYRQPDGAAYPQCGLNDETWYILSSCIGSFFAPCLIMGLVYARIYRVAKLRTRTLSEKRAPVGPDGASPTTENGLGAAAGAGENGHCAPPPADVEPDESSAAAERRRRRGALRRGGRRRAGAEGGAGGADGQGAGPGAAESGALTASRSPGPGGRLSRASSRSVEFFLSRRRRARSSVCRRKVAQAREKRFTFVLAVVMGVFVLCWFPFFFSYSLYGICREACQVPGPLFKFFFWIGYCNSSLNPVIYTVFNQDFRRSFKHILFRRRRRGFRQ
# [7] = inhibitors of Sendai virus-induced IRF3 signaling, primary screen, TLR/RLR signaling modifier project, cell-based, Sendai virus stimulus, luciferase, 10K MLSCN set (AID 602276;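 active means inhibition at or above 50% at 10 µM; inactive means inhibition below 50%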;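 further: firefly luciferase from ISG56 promoter only with Renilla not read in this screen; 0% = Sendai virus plus DMSO and 100% = medium plus DMSO without virus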); details: HEK293 RL24 IRF3 luciferase reporter, at 10 µM, stronger effect = higher value
# [8] = inhibitors of poly I:C-induced TLR3 signaling, primary screen, cell-based, poly I:C stimulus, luciferase, 10K MLSCN set (AID 602277;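 active means inhibition of the reporter signal at or above 50%; inactive means inhibition below 50%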); details: HEK293-TLR3 RL24 IRF3 luciferase reporter, at 10 µM, stronger effect = higher value
SMILES,cell count [1],inhibition [1],inhibition of aggregation [2],nuclei count [2],inhibition [3],nuclei count [3],fluorescence slope [4],NADPH fluorescence slope [5],slope [6],inhibition [7],inhibition [8]
COc1cccc(C(=O)Nc2cc(C)c3c(=O)oc4ccccc4c3n2)c1,526,0.3% (inactive),9.3% (inactive),93.9%,-0.1% (inactive),92.8%,-0.429 (inactive),-3.7e-05 (inactive),0.00602 (inactive),10.3% (inactive),22.2% (inactive)
COC(=O)C1(C)NC(c2cccs2)C2C(=O)N(c3ccccc3F)C(=O)C21 (centres undefined),334,2.8% (inactive),-16.9% (inactive),101%,-24.7% (inactive),119%,-0.52 (inactive),2.7e-06 (inactive),0.00503 (inactive),-3.44% (inactive),-0.188% (inactive)
COC(=O)[C@@H](NC(=O)NCc1ccccc1Cl)C(C)C,732,8.4% (inactive),-23.1% (inactive),100%,15.5% (inactive),109%,-0.469 (inactive),-2.9e-05 (inactive),0.00402 (inactive),4.11% (inactive),32.6% (inactive)
CC1(C)CC(=O)c2cnc(NC(=O)Cc3ccc(Cl)cc3)nc2C1,382,-0.3% (inactive),-0.3% (inactive),97.2%,-20.1% (inactive),115%,-0.485 (inactive),-4.8e-05 (inactive),0.00659 (inactive),-25% (inactive),18.3% (inactive)
O=c1[nH]c(NCc2ccccc2)nc2c1CCCC2,580,4.4% (inactive),-3.3% (inactive),112%,46% (inactive),101%,-0.348 (inactive),-3.1e-05 (inactive),0.00472 (inactive),-1.14% (inactive),-4.72% (inactive)
COc1ccc(/C(O)=C2/C(=O)C(=O)N(CCCN(C)C)C2c2ccc(Cl)cc2)cc1OC (centres undefined),332,4.5% (inactive),-28.5% (inactive),122%,-11.6% (inactive),112%,-0.527 (inactive),-3.6e-05 (inactive),0.00513 (inactive),12.7% (inactive),10.6% (inactive)
C=COC(=O)CSc1snc(SCC(=O)OC)c1C#N,300,-6.3% (inactive),11.1% (inactive),102%,-31.9% (inactive),88.9%,-0.581 (inactive),-4.2e-06 (inactive),0.00524 (inactive),15.5% (inactive),18.4% (inactive)
O=C(CCN1C(=O)C2C3C=CC(C3)C2C1=O)N1CCN(c2ccccc2Cl)CC1 (centres undefined),776,-18.1% (inactive),-5% (inactive),123%,2.5% (inactive),107%,-0.399 (inactive),-4.7e-05 (inactive),0.00465 (inactive),10.7% (inactive),11.9% (inactive)
CC(C)CCn1c(=O)c2ccccc2n2c(CN(C)Cc3ccccc3)nnc12,486,-14.2% (inactive),0.2% (inactive),101%,-78.1% (inactive),170%,-0.537 (inactive),1.9e-05 (inactive),0.00576 (inactive),8.18% (inactive),26.3% (inactive)
NC(=O)NC(c1ccccc1)c1ccccc1F (centres undefined),565,-4.8% (inactive),12.6% (inactive),99.1%,36.7% (inactive),88.9%,-0.317 (inactive),5.1e-06 (inactive),0.00595 (inactive),2.53% (inactive),25.9% (inactive)
CCOC(=O)CSc1nnc(NCC(=O)OC(C)C)c(=O)[nH]1,634,7.2% (inactive),3.7% (inactive),100%,-81.4% (inactive),144%,-0.573 (inactive),3.9e-05 (inactive),0.00694 (inactive),9.31% (inactive),3.05% (inactive)
CCOC(=O)c1sc2nc(NC(=O)C3CCCCC3)sc2c1C,570,-0.8% (inactive),4.6% (inactive),92.9%,19.5% (inactive),96%,-0.533 (inactive),-2.5e-05 (inactive),0.00612 (inactive),-10.3% (inactive),-9.22% (inactive)
CCOC(=O)CSc1nnc([C@H](CC(C)C)NC(=O)OC(C)(C)C)o1,696,6.5% (inactive),23.3% (inactive),81.4%,13.7% (inactive),104%,-0.501 (inactive),-1.8e-05 (inactive),0.0048 (inactive),13.5% (inactive),14.4% (inactive)
CCOC(=O)N1CCN(c2c(N3CCN(c4ccccc4OC)CC3)c(=O)c2=O)CC1,651,-2.3% (inactive),18.3% (inactive),109%,-66.1% (inactive),129%,-0.532 (inactive),-2.1e-05 (inactive),0.0077 (inactive),3.99% (inactive),15% (inactive)
O=C(NCCCN1CCOCC1)c1ccc(CS(=O)(=O)c2c(Cl)cccc2Cl)o1,440,0.9% (inactive),-10.5% (inactive),98.2%,-46.8% (inactive),103%,-0.458 (inactive),2.8e-05 (inactive),0.00463 (inactive),-8.21% (inactive),6.97% (inactive)
O=C(NCc1nc2ccccc2[nH]1)c1ccc(Cl)c(S(=O)(=O)N2CCCC2)c1,594,-15.4% (inactive),-35.2% (inactive),101%,47% (inactive),112%,-0.531 (inactive),2.5e-05 (inactive),0.00466 (inactive),-7.84% (inactive),-15.6% (inactive)
COc1cc(OC)c(C2N(C)c3ccccc3N2C)cc1OC,403,1.7% (inactive),-0.8% (inactive),111%,-64.6% (inactive),105%,-0.502 (inactive),-1.1e-05 (inactive),0.00623 (inactive),-3.76% (inactive),26.3% (inactive)
Cc1ccccc1OCC(O)CN (centres undefined),298,15.6% (inactive),32.2% (active),104%,14.2% (inactive),95.6%,-0.542 (inactive),1.7e-05 (inactive),0.00273 (inactive),-20.3% (inactive),-17.4% (inactive)
Clc1ccc2c(c1)[C@H]1OCC[C@H]1[C@@H](c1ccco1)N2,824,5.5% (inactive),-3.2% (inactive),98.8%,-101% (inactive),125%,-0.572 (inactive),-3.2e-05 (inactive),0.00552 (inactive),-42.9% (inactive),-122% (inactive)
